Test results: PubChem BioAssay AID1159580 (chemical genetic matrix, 2015)
The campaign covered roughly 5,500 compounds. About 2,000 (36%) were called active. Inconclusive results (about 18%) are left out. Rule as the data show it: active = normalized growth mostly below about 0.91 (no sharp cut-off); inconclusive = no clear call, values can overlap the other calls; inactive = mostly above about 0.92. The list shows a part of the results.

Assay: chemical genetic growth profiling, strain panel (AID 1159580);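 also: tested at 20 µM; growth read once vehicle control cultures reached saturation at 30 °C; 1 = growth at the plate median or of vehicle wells; lower values mean less growth of the strain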
Details: S. cerevisiae deletion strains, growth OD
[1] = locus YHR030C, strain SLT2, hits give low values
[2] = locus YHR079C, strain IRE1, hits give low values
[3] = locus YJL095W, strain BCK1, hits give low values
[4] = locus YJR066W, strain TOR1, hits give low values
[5] = locus YLR113W, strain HOG1, hits give low values
[6] = locus YNL183C, strain NPR1, hits give low values
[7] = locus YOR231W, strain MKK1, hits give low values
[8] = locus YPL256C, strain CLN2, hits give low values
[9] = locus YAL040C, strain CLN3, hits give low values
[10] = locus YCL061C, strain MRC1 (second series), hits give low values
[11] = locus YDR363W, strain ESC2, hits give low values
[12] = locus YER002W, strain NOP16, hits give low values
[13] = locus YGR078C, strain PAC10, hits give low values
[14] = locus YGR229C, strain SMI1, hits give low values
[15] = locus YMR263W, strain SAP30, hits give low values
[16] = locus YNL153C, strain GIM3, hits give low values
[17] = locus YNL175C, strain NOP13, hits give low values
[18] = locus YNL197C, strain WHI3, hits give low values
[19] = locus YNL224C, strain SQS1, hits give low values
[20] = locus YNL322C, strain KRE1, hits give low values
[21] = locus YOR083W, strain WHI5 (second series), hits give low values
[22] = locus YPL241C, strain CIN2, hits give low values
[23] = locus YDR150W, strain NUM1, hits give low values
[24] = locus YJR075W, strain HOC1, hits give low values
[25] = locus YNL128W, strain TEP1, hits give low values
[26] = locus YPL055C, strain LGE1, hits give low values
[27] = locus YMR307W, strain GAS1, hits give low values

Measured: normalized growth

COC(=O)C(OC(C)=O)[C@H]1C(C)(C)C(OC(C)=O)[C@@H]2CC3=C4CC(=O)O[C@@H](c5ccoc5)[C@]4(C)CCC3[C@@]1(C)C2=O (some centres not stated)
inactive: [1] 0.961 | [2] 0.967 | [3] 0.979 | [4] 0.917 | [5] 0.99 | [6] 0.932 | [7] 0.989 | [8] 0.951

CCC(NC(C)C)C(O)c1ccc(O)c(O)c1 (configuration not stated)
inactive: [9] 1 | [10] 0.992 | [11] 1.02 | [12] 1.01 | [13] 1.02 | [14] 0.976 | [1] 1.01 | [2] 0.97 | [3] 0.982 | [4] 0.954 | [5] 0.99 | [15] 1.02 | [16] 1 | [17] 1.02 | [6] 0.923 | [18] 1.02 | [19] 1.01 | [20] 0.992 | [21] 1.03 | [7] 0.982 | [22] 0.991 | [8] 0.96

CN(N=O)c1cc(O)ccc1O
inactive: [9] 0.98 | [10] 0.99 | [23] 1 | [11] 0.975 | [12] 1 | [13] 0.988 | [24] 0.989 | [25] 0.993 | [16] 1.02 | [17] 0.983 | [18] 1.01 | [19] 0.991 | [21] 0.991 | [26] 0.972 | [22] 0.987

CN(N=O)c1ccc(O)c(O)c1
inactive: locus YAL013W, strain DEP1, hits give low values 0.957 | [9] 0.997 | [10] 0.946 | [11] 0.928 | [12] 0.974 | [13] 0.972 | [24] 0.93 | [15] 0.998 | [17] 0.976 | [18] 0.964 | [19] 0.994 | [21] 0.98 | [26] 0.993
active: [23] 0.934

CC(C)C[C@H](NC(=O)[C@H](O)[C@H](N)Cc1ccccc1)C(=O)O
inactive: [9] 0.978 | [10] 1 | [11] 1.03 | [12] 1.03 | [14] 1 | [15] 0.994 | [27] 0.986 | [25] 0.981 | [16] 0.986 | [17] 0.999 | [18] 1 | [19] 0.99 | [21] 1.03

CC(C)C[C@H](NC(=O)[C@@H](O)[C@H](N)Cc1ccccc1)C(=O)O
inactive: [9] 1.05 | [10] 1.01 | [23] 1.03 | [11] 0.994 | [12] 1.02 | [13] 0.998 | [16] 1.03 | [17] 0.997 | [18] 0.996 | [19] 1.01 | [21] 0.989 | [26] 1.02

CC(C)CC(NC(=O)C(Cc1ccccc1)NC(=O)CNC(=O)CNC(=O)C(N)Cc1ccc(O)cc1)C(=O)O (configuration not stated)
inactive: locus YBR021W, strain FUR4, hits give low values 0.858 | locus YBR229C, strain ROT2, hits give low values 0.95 | locus YCL029C, strain bik1, hits give low values 0.979 | locus YDL035C, strain GPR1, hits give low values 0.956 | locus YDL074C, strain BRE1, hits give low values 1.01 | locus YDL101C, strain DUN1, hits give low values 1.02 | locus YDL185W, strain tfp1, hits give low values 0.973 | locus YDL192W, strain arf1, hits give low values 0.995 | locus YDR101C, strain arx1, hits give low values 0.976 | [23] 0.989 | locus YDR162C, strain NBP2, hits give low values 0.951 | locus YDR318W, strain mcm21, hits give low values 0.991 | locus YDR388W, hits give low values 0.978 | locus YDR502C, strain sam2, hits give low values 1.01 | locus YEL061C, strain CIN8, hits give low values 0.987 | locus YER110C, hits give low values 0.988 | locus YER155C, strain BEM2, hits give low values 1.01 | locus YER167W, strain BCK2, hits give low values 0.989 | locus YGL078C, strain dbp3, hits give low values 0.999 | locus YGL086W, strain mad1, hits give low values 1 | locus YGL248W, strain PDE1, hits give low values 1 | locus YGR135W, strain pre9, hits give low values 0.96 | [14] 0.963 | locus YGR252W, strain gcn5, hits give low values 1.07 | [1] 0.984 | locus YHR079C, strain IRE1 (second series), hits give low values 0.996 | locus YHR094C, strain hxt1, hits give low values 0.982 | locus YHR129C, strain ARP1, hits give low values 0.998 | locus YHR200W, strain rpn10, hits give low values 0.994 | locus YIL066C, strain RNR3, hits give low values 0.948 | locus YIL073C, strain SPO22, hits give low values 1.28 | locus YIL125W, strain kgd1, hits give low values 0.993 | locus YIR030C, strain dcg1, hits give low values 1 | [3] 1.06 | locus YJL134W, strain LCB3, hits give low values 0.987 | locus YJL168C, strain set2, hits give low values 1.01 | locus YJL187C, strain SWE1 (second series), hits give low values 1.03 | locus YJR043C, strain POL32, hits give low values 0.976 | locus YKL009W, strain mrt4, hits give low values 1.01 | locus YKL068W, hits give low values 0.989 | locus YKL085W, strain MDH1 (second series), hits give low values 0.99 | locus YKL085W, strain MDH1, hits give low values 0.99 | locus YKL190W, strain CNB1, hits give low values 1 | locus YKR001C, strain vps1, hits give low values 1.01 | locus YLR058C, strain SHM2, hits give low values 0.981 | locus YLR102C, strain apc9, hits give low values 0.994 | locus YLR268W, strain sec22, hits give low values 1.01 | locus YLR330W, strain CHS5, hits give low values 0.986 | locus YLR342W, strain FKS1 (second series), hits give low values 0.889 | locus YLR371W, strain rom2, hits give low values 0.988 | locus YLR418C, strain cdc73, hits give low values 1 | locus YML016C, strain PPZ1, hits give low values 0.975 | locus YML032C, strain rad52, hits give low values 0.97 | locus YML124C, strain tub3, hits give low values 0.998 | locus YMR078C, strain ctf18, hits give low values 0.986 | locus YMR223W, strain ubp8, hits give low values 0.988 | [27] 1.01 | locus YNL067W, strain RPL9B, hits give low values 1.05 | [25] 0.969 | locus YNL233W, strain BNI4, hits give low values 1.04 | locus YNL250W, strain rad50, hits give low values 0.981 | locus YNL271C, strain bni1, hits give low values 0.988 | locus YNL298W, strain CLA4, hits give low values 0.979 | locus YNL307C, strain MCK1, hits give low values 0.987 | [20] 0.997 | locus YNR052C, strain pop2, hits give low values 0.981 | locus YOL012C, strain htz1 0.972 | locus YOL147C, strain pex11, hits give low values 0.993 | locus YOR061W, strain CKA2, hits give low values 0.961 | locus YOR069W, strain VPS5, hits give low values 0.99 | locus YOR136W, strain idh2, hits give low values 1.02 | locus YOR144C, strain elg1, hits give low values 0.995 | locus YOR184W, strain ser1, hits give low values 0.996 | locus YOR316C, strain cot1, hits give low values 0.989 | [26] 0.988 | [22] 0.985 | locus YPR119W, strain clb2, hits give low values 0.992 | locus YPR141C, strain kar3, hits give low values 0.991 | locus YPR163C, strain tif3, hits give low values 0.979 | locus YPR167C, strain met16, hits give low values 0.997 | strain wtn01, hits give low values 0.987
active: locus YLR039C, strain RIC1, hits give low values 1.38 [resistant] | locus YLR262C, strain YPT6, hits give low values 1.46 [resistant]
